In PubChem BioAssay (NCATS) one finds Potency, activation and viability data, which are given here for 17 compounds.

“And” between values parts separate entries of the source, which are not always exact repeats. Identical values can stand only once. Results filed as inconclusive are left out. Values without a mark were called inactive. The source made the active and inactive calls. The call rests on the fitted dose curve; in most records, active means well fitted curve in the direction sought with a large enough effect; inconclusive means small, poorly fitted or top-dose-only effect, or another doubt; inactive means no such curve, though single readings can be large; an effect the other way counts as inactive or inconclusive.

Experiment [1] concerns the target Cellular tumor antigen p53 (Homo sapiens) (UniProt P04637). The experiment in a line: Primary qHTS for small molecule compounds that upregulate eGFP-tagged delta133p53alpha (in N-terminal) cells. (AID 2060322). Further: nearly all actives have a fitted effect of over 75% in size. Further: potency means the concentration at half of the fitted maximal effect.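 On activation: series mostly up to about 56 µM; 0% = DMSO vehicle and 100% = reference activator.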 To be noted: NCI-H358 eGFP-delta133p53alpha fluorescence, 24 h; activation: active compounds read high. The method, boiled down: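 NCI-H358 cells pre-induced 24 h with 10 ng/ml doxycycline to express N-terminal eGFP-delta133p53alpha, then dosed 24 h at 37C without doxycycline; fixed, Hoechst-stained, GFP intensity by laser scanning cytometry, normalized to DMSO (0%) and 57.5 uM 5-azacytidine (100%).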

The target of experiment [2] is Aldehyde dehydrogenase, mitochondrial (Homo sapiens) (UniProt P05091). The experiment in a line: qHTS for Inhibitors of the Aldehyde Dehydrogenase Family (ALDH2) Primary screen (AID 2061308).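 Further: plate controls were vehicle for no effect and reference inhibitor for full effect; nearly all actives have a fitted effect of over 55% in size.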
In experiment [3] the target is Retinaldehyde dehydrogenase 3 (Homo sapiens) (UniProt P47895). The experiment in a line: qHTS for Inhibitors of the Aldehyde Dehydrogenase Family (ALDH1A3) Validation screen (AID 2061312). Further: on the % scale 0 is the no-effect control and ±100 the full control effect; nearly all actives have a fitted effect of over 45% in size. On the technique in general: qHTS replaces the single test concentration by a dilution series.
Experiment [4] has the same target. The experiment in a line: qHTS for Inhibitors of the Aldehyde Dehydrogenase Family (ALDH1A3) Primary screen (AID 2061315).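 Further: plate controls were DMSO vehicle for no effect and reference inhibitor for full effect.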
The nature of experiment [5]: BET inhibitor-based combinations targeting novel dependencies in MECOM-rearranged (r) AML: SET-2 cell line (AID 2202231). Further: nearly all actives have a fitted effect of over 35% in size. Further: potency means the concentration at half of the fitted maximal effect.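 On viability: plate controls were DMSO treated cells for no effect and wells without cells for full effect.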 Conditions: SET-2 AML cells viability, CellTiter-Glo luminescence, 48 h; viability: active compounds read low, concentration not given here. The gist of the method: (§1)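 500 cells/well; 11-pt dose curve; 48 h, standard incubator; CellTiter-Glo luminescence after 15 min RT; DMSO/empty-well normalization; AUC plus Z-AUC (mean-centered within each line).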

Experiment [6] is described as follows: BET inhibitor-based combinations targeting novel dependencies in MECOM-rearranged (r) AML: HNT-34 cell line (AID 2202234). Further: nearly all actives have a fitted effect of over 35% in size. Further: potency means the concentration at half of the fitted maximal effect. The gist of the method: (§2)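 Cells were plated at 500 per well and exposed to each drug across an 11-point dose range for 48 hr at standard incubator conditions. Viability was read by CellTiter-Glo luminescence, and activity was expressed as AUC and per-cell-line Z-transformed AUC.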

A short description of experiment [7]: BET inhibitor-based combinations targeting novel dependencies in MECOM-rearranged (r) AML: UCSD-AML1 cell line (AID 2202235). Further: nearly all actives have a fitted effect of over 40% in size. Further: potency means the concentration at half of the fitted maximal effect. The method, boiled down: as §2
Experiment [8] can be described thus: BET inhibitor-based combinations targeting novel dependencies in MECOM-rearranged (r) AML: AML-191 cell line (AID 2202236; further: nearly all actives have a fitted effect of over 35% in size; further: potency means the concentration at half of the fitted maximal effect). The method, boiled down: as §1
The nature of experiment [9]: BET inhibitor-based combinations targeting novel dependencies in MECOM-rearranged (r) AML: AML-194 cell line (AID 2202237; further: nearly all actives have a fitted effect of over 40% in size; further: potency means the concentration at half of the fitted maximal effect). The gist of the method:
as §1

Experiment [10] is described as follows: BET inhibitor-based combinations targeting novel dependencies in MECOM-rearranged (r) AML: OCI-AML3 cell line (AID 2202232). Further: potency means the concentration at half of the fitted maximal effect; nearly all actives have a fitted effect of over 35% in size. Conditions: Potency: OCI-AML3 viability. The method, boiled down:
as §1

A short description of experiment [11]: BET inhibitor-based combinations targeting novel dependencies in MECOM-rearranged (r) AML: MV-4-11 cell line (AID 2202233). Further: nearly all actives have a fitted effect of over 45% in size. Further: potency means the concentration at half of the fitted maximal effect. The method, boiled down:
as §2

Chain of Cellular tumor antigen p53 (Homo sapiens) (P04637 whole entry, looked up): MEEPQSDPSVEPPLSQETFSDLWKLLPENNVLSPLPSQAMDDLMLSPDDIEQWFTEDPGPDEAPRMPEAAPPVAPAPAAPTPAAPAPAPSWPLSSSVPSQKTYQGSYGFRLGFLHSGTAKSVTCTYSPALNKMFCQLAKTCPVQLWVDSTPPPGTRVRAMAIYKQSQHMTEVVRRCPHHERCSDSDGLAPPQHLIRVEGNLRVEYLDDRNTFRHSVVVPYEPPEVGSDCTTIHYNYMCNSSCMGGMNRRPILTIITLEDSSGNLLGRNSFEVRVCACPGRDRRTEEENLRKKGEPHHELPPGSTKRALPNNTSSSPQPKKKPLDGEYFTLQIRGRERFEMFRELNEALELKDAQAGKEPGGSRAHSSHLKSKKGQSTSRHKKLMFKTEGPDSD

As for `CC1(C)CCC(c2ccc(Cl)cc2)=C(CN2CCN(c3ccc(C(=O)NS(=O)(=O)c4ccc(N[C@H](CCN5CCOCC5)CSc5ccccc5)c(S(=O)(=O)C(F)(F)F)c4)cc3)CC2)C1`, the Potency in experiment [1] was 26.9 µM (active); in [5], 1.32 µM (active); in experiment [6], 0.468 µM (active); in [7], 1.05 µM (active); in experiment [8] it was 0.742 µM (active); in experiment [9], 0.833 µM (active). The Potency result in experiment [2], in experiment [3] and in experiment [4] was “inactive” each time.

Consider `CCc1nc(-c2cccc(C)c2)c(-c2ccnc(NC(=O)c3ccccc3)c2)s1`, for which the activation in experiment [1] was 17.2%. The Potency entry in experiment [2], in experiment [3] and in experiment [4] was “inactive” in each case. Besides, the Potency in experiment [10] was 0.0093 µM (active).

Consider `Nc1ncnc2c1c(-c1cccc(OCc3ccccc3)c1)cn2C1CC(CN2CCC2)C1` (configuration not stated), for which the activation in experiment [1] is 26% and 8.59%. Besides, the Potency result in [2], in [3] and in experiment [4] was “inactive” in each case. Moreover, the Potency is 16.6 µM (active) in experiment [5], 18.6 µM (active) in experiment [6], 18.6 µM (active) in [8] and 16.6 µM (active) in experiment [9].

What is called viability is a read-out of living cells in per cent, often relative to untreated cells. Turning to `CCCN1CCN(c2ccc(C(=O)NC3(C(=O)NCC#N)CCCCC3)cc2)CC1`, the activation in experiment [1] was -6.68%. Also, the Potency entry in [2], in experiment [3], in experiment [4], in [11], in experiment [6] and in experiment [7] was “inactive” throughout. Further, the Potency entry in experiment [8] and in experiment [9] was “inactive” in each case. The viability in [5] is 102%.

Regarding `Cc1nn(C)c(COc2ccc(N3CCN(S(=O)(=O)N(C)C)CC3)cc2)c1-c1cccc2c(CCCOc3cccc4ccccc34)c(C(=O)O)n(CCN3CCOCC3)c12`, the activation in experiment [1] is -22.8%. Further, the Potency result in experiment [2], in [3], in experiment [4], in experiment [7], in experiment [8] and in experiment [9] was “inactive” throughout. Also, in [5], the viability is 112%. Further, the Potency in experiment [11] was 6.61 µM (active).

Consider `CCNCc1nc2c(N)nc3ccccc3c2n1CC(C)(C)O`, for which, in [1], the activation is -0.477%. Further, the Potency entry in experiment [2], in experiment [3], in [4] and in [7] was “inactive” each time. Also, the viability in experiment [5] is 94.4%. Moreover, in [11], the Potency was 20.9 µM (active).

`CC[C@@H](C)Nc1cc(C(=O)NC2CC3CCC(C2)N3c2ccc(C(=O)C3CC3)cn2)c(C)cc1C(N)=O` (some centres not stated): the activation in experiment [1] is -11%. Further, the Potency entry in [2], in [3] and in experiment [4] was “inactive” in each case. Besides, the Potency in [5] was 0.132 µM (active); in experiment [11], 0.0661 µM (active); in [6] it was 0.148 µM (active); in experiment [7], 0.263 µM (active); in experiment [8], 0.209 µM (active); in experiment [9] it was 0.118 µM (active).

With `CC1(C)Cc2c(-c3ccccc3)c(-c3ccc(Cl)cc3)c(CC(=O)O)n2C1`, the activation in [1] is -18.1% and -12.4%. For the same compound, the Potency result in [2], in experiment [3], in experiment [4], in [8] and in [9] was “inactive” throughout. Moreover, the viability in experiment [5] is 104%. Moreover, in [11], the Potency was 23.5 µM (active).

With `C[C@H](NC(=O)Cc1cc(F)cc(F)c1)C(=O)N[C@@H]1C(=O)N(C)c2ccccc2-c2ccccc21`, the activation in experiment [1] was 27.1% and -2.39%. Also, the Potency result in experiment [2], in experiment [3], in experiment [4], in [11], in [6] and in [7] was “inactive” in each case. In addition, the Potency result in experiment [8] and in experiment [9] was “inactive” each time. Also, the viability in [5] was 121%.

In the case of `O=C1[C@H](CC[C@H](O)c2ccc(F)cc2)[C@@H](c2ccc(O)cc2)N1c1ccc(F)cc1`, in [1], the activation is -8.47% and 7.16%. The Potency entry in experiment [2], in [3] and in [4] was “inactive” throughout. Moreover, the Potency in experiment [10] is 20.9 µM (active); in [11], 16.6 µM (active).

Take `CC(C)CNc1ccnc(NCc2csc(-c3ccccc3)n2)n1`: in experiment [1], the activation was 18.4% and 19.6%. Also, the Potency result in experiment [2], in experiment [3] and in [4] was “inactive” each time. Also, the Potency in [5] was 11.8 µM (active); in experiment [11] it was 8.33 µM (active); in [6], 5.9 µM (active); in experiment [7], 5.25 µM (active); in [8] it was 16.6 µM (active); in [9], 16.6 µM (active).

For the compound `CCO[C@@H]1OC(=O)C[C@@H]1NC(=O)[C@@H]1CCCN1C(=O)[C@@H](NC(=O)c1ccc(N)c(Cl)c1)C(C)(C)C`, the activation in experiment [1] is -7.64%. Further, the Potency result in experiment [2], in experiment [3], in [4], in experiment [6], in experiment [7] and in experiment [9] was “inactive” throughout. Besides, the viability in experiment [5] was 112%.

As to `NC1(C(=O)N[C@@H](CCO)c2ccc(Cl)cc2)CCN(c2ncnc3[nH]ccc23)CC1`, the activation in [1] was 7.49%. Further, the Potency entry in experiment [2], in experiment [3] and in [4] was “inactive” in each case. Also, the Potency is 6.61 µM (active) in [10], 4.17 µM (active) in experiment [11], 10.5 µM (active) in experiment [6] and 1.48 µM (active) in [7].

Regarding `CNC1CCC(N(Cc2cccc(-c3ccncc3)c2)C(=O)c2sc3c(F)ccc(F)c3c2Cl)CC1` (configuration not stated), the activation in experiment [1] was 21.5%. The Potency entry in experiment [2], in experiment [3] and in [4] was “inactive” each time. In addition, the Potency was 26.3 µM (active) in experiment [5]; 16.6 µM (active) in [11]; 20.9 µM (active) in [6]; 20.9 µM (active) in experiment [8]; 23.5 µM (active) in experiment [9].

As to `Cc1cnc(Nc2cccc(CN3CCOCC3)c2)nc1Nc1cccc(S(=O)(=O)NC(C)(C)C)c1`, the activation in experiment [1] was 11%. Moreover, the Potency result in experiment [2], in experiment [3] and in experiment [4] was “inactive” throughout. The Potency was 2.63 µM (active) in experiment [5]; 0.332 µM (active) in experiment [11]; 1.66 µM (active) in experiment [6]; 1.32 µM (active) in experiment [7]; 1.66 µM (active) in experiment [8]; 1.32 µM (active) in [9].

Turning to `Cc1nc(C(=O)NCC(=O)O)c(O)c2ccc(Oc3ccccc3)cc12`, the activation in experiment [1] was 24.6% and -12.3%. The Potency entry in [2], in [3], in [4], in experiment [7], in experiment [8] and in experiment [9] was “inactive” each time. In addition, the viability in [5] is 96.3%.

`Cn1cc(-c2ccc3nnc(C(F)(F)c4ccc5ncccc5c4)n3n2)cn1`: in experiment [1], the activation was -10% and 1.43%. In addition, the Potency entry in experiment [2], in [3], in [4], in [7] and in experiment [9] was “inactive” in each case. The viability in experiment [5] was 106%.
